Data taken from PubChem BioAssay (NCI).
The panel holds about 83,000 compounds, 20% with a hit somewhere; the sample as a whole holds those more often.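 Treatment: one concentration, 48 hours, 96-well format. Scoring: percent growth, with anything below 10 considered active.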 Values without a mark were called inactive. Active and inactive are the calls of the source.

Test system: HL-60(TB) leukemia
Experiment: NCI-60 one-dose screen, 48 h (100 = growth as untreated, 0 = no growth, -100 = all killed)
Conditions: 10 µM unless noted

SMILES | growth
CN(C)CCOc1nc2c3cccnc3cc(-c3cccc(Cl)c3)c2c2ncccc12 | -20.4% (active)
COc1cc(/C=C/C(=O)c2c(-c3ccc(Cl)cc3)nc3sc(C)nn23)cc(OC)c1OC | 50.6%
CC(=O)[C@@H]1CC[C@]2(C(=O)n3ccnc3)CC[C@]3(C)[C@H](CC[C@@H]4[C@@]5(C)Cc6c([nH]c7ccccc67)C(C)(C)[C@@H]5CC[C@]43C)[C@@H]12 | 90.9%
CC(C)(C)c1cc(C(C)(C)c2ccccc2)cc(Cc2cc(C(C)(C)c3ccccc3)cc(C(C)(C)C)c2O)c1O | 112%
Cc1ccccc1-n1c(C)nc2cc(NC(=O)c3ccc(Cl)cc3)ccc2c1=O | 64.5%
